According to PubChem BioAssay (NCATS):
Results filed as inconclusive are left out. Entries that show only a call come without a potency. The source made the active and inactive calls. Calls come from the whole dose curve; as a rule, active = well fitted activation curve with a large enough effect; inconclusive = small, poorly fitted or top-dose-only effect; inactive = flat fitted curve, though single readings scatter. Where a SMILES comes first, the peptide text is derived from it. Bridges are numbered along the chain shown (N, C = ends). [ ]: non-standard residue; d: D form. The star is where a group is joined. X1 = CCC(C)C(N)C1=NC(C(=O)*)CS1; dOrn = NCCC[C@@H](N)C(=O)O

assay: Primary redox qHTS assay for identification of artifact compounds. (AID 1845223); conditions: Amplex Red/HRP redox cycling with DTT, fluorescence; series mostly up to 53.8 µM
Method in brief: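 Amplex Red (25 uM) and HRP (250 mU/mL) in HBSS, with compounds for 15 min, then 250 uM DTT for 30 min, room temperature, dark. Fluorescence 525/598 nm read; normalized to DMSO and 10 uM DA3003; Hill fit.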

| SMILES | Potency | redox activity (% of DA3003) |
| --- | --- | --- |
| Cc1nnc(C(C)C)n1C1CC2CCC(C1)N2CCC(NC(=O)C1CCC(F)(F)CC1)c1ccccc1 (centres undefined) | inactive | – |
| N#Cc1ccc2[nH]c(O)c(-c3ccc(CN4CCOCC4)cn3)c2c1 | inactive | – |
| C[C@@H]1O[C@@H](O[C@H]2[C@H](OC(C#N)c3ccc(O)cc3)O[C@H](CO)[C@@H](O)[C@@H]2O)[C@H](O)[C@H](O)[C@H]1O (some centres undefined) | inactive | – |
| C=C(C(=O)O)[C@@H]1CC=C2CCC[C@H](C)[C@@]2(C)C1 | inactive | – |
| O=C(O)Cc1nn(Cc2nc3cc(C(F)(F)F)ccc3s2)c(=O)c2nccnc12 | inactive | – |
| C=C1CCC[C@]2(C)C[C@]3(O)OC(=O)C(C)=C3C[C@@H]12 | inactive | – |
| COc1cc2c(cc1OC)CN(C(=O)[C@@H](NCc1ccncc1)C(C)(C)C)CC2 | inactive | – |
| c1ccc(Cc2ncc3c(n2)CCNCC3)cc1 | inactive | – |
| COC(=O)CC1(O)C(=O)Nc2ccccc21 (centres undefined) | inactive | – |
| C/C=C(\C)C(=O)O[C@@H](C)[C@H]1CC[C@]2(O)C3CCC4C[C@@H](OC5CC(OC)C(OC6CC(OC)C(OC7CC(OC)C(OC8OC(C)C(OC9OC(CO)C(O)C(O)C9O)C(OC)C8O)C(C)O7)C(C)O6)C(C)O5)CC[C@]4(C)C3[C@H](O)[C@@H](O)[C@]12C (some centres undefined) | – | 14% [at 11.5 µM] (inactive) |
| CCC(C)C(N)C1=NC(C(=O)N[C@@H](CC(C)C)C(=O)N[C@H](CCC(=O)O)C(=O)N[C@H](C(=O)N[C@H]2CCCCNC(=O)[C@H](CC(N)=O)NC(=O)[C@@H](CC(=O)O)NC(=O)[C@H](Cc3cnc[nH]3)NC(=O)[C@@H](Cc3ccccc3)NC(=O)[C@H]([C@@H](C)CC)NC(=O)[C@@H](CCCN)NC2=O)[C@@H](C)CC)CS1 (some centres undefined) (X1-L[dE]IK[dOrn]I[dF]H[dD]N; lactam 4-C) | inactive | – |
| CC(=O)O[C@@H]1[C@@H](OC(=O)/C=C/c2ccccc2)[C@H](C)O[C@@H](O[C@H]2[C@@H]3C=CO[C@@H](O[C@@H]4O[C@H](CO)[C@@H](O)[C@H](O)[C@H]4O)[C@@H]3[C@@]3(CO)O[C@@H]23)[C@@H]1OC(C)=O | inactive | – |
| C=Cc1cc(O)cc2nc(-c3ccc(O)c(F)c3)oc12 | inactive | – |
| Cc1c(CN(C)C(=O)/C=C/c2cnc3c(c2)CCC(=O)N3)oc2ccccc12 | inactive | – |
| Nc1nc(CC(=O)Nc2ccc(CCNCC(O)c3ccccc3)cc2)cs1 (centres undefined) | inactive | – |
| COc1cc(C)c(C(=O)O[C@H]2[C@@H](O)[C@H](n3ccc(=O)[nH]c3=O)O[C@@H]2CO)c(OC)c1 | inactive | – |
| CC(C)(O)C1CCC2(C)C3C(O)C4C(C13)C42CO (centres undefined) | inactive | – |
| COc1cc(/C=C/CO)ccc1O[C@@H]1O[C@H](CO)[C@@H](O)[C@H](O)[C@H]1O | inactive | – |
| CC(NC(=O)CC(=O)O)c1nc2ccccc2c(=O)[nH]1 (centres undefined) | inactive | – |
| CC(=O)C1CCC2(C)C3=C(CCC12C)C1(C)CCC(=O)C(C)(C)C1CC3 (centres undefined) | inactive | – |

| SMILES | Potency | redox activity (% of DA3003) |
| --- | --- | --- |
| C=C(C)C(C)C1OC23CC4(CO2)C(CCC2C5(C)CCC(OC6OCC(O)C(OC7OC(CO)C(O)C(OC8OCC(O)C(O)C8O)C7O)C6OC6OC(CO)C(O)C6O)C(C)(C)C5CCC24C)C3C(C)(O)C1OC(C)=O (centres undefined) | – | 8.02% [at 11.5 µM] (inactive) |
| COc1cc(C2Oc3c(OC)cc(CCCO[C@@H]4O[C@H](CO)[C@@H](O)[C@H](O)[C@H]4O)cc3C2CO)ccc1O (some centres undefined) | inactive | – |
| C=C1[C@@H]2CC[C@@]3(C)[C@H](c4ccoc4)OC(=O)C[C@]13O[C@H]1CC(=O)C(C)(C)[C@H](CC(=O)OC)[C@]12C | inactive | – |
| C=C(C)C1CC2(CO)C(=CC1=O)CCC(O)C2C (centres undefined) | inactive | – |
| C=CC1(C)C=C2C(=O)CC3C(C)(C)CCCC3(C(=O)O)C2(O)CC1 (centres undefined) | inactive | – |
| CCC(CC)n1ccc2c(C(=O)NCc3c(C)cc(C)[nH]c3=O)cc(C#N)cc21 | inactive | – |
| CCNC(=O)CCC/C=C\C[C@@H]1[C@@H](/C=C/C(O)CCc2ccccc2)[C@@H](O)C[C@@H]1O (some centres undefined) | inactive | – |
| C[C@]12CCC(=O)C=C1[C@@H](O)C[C@@H]1[C@@H]2[C@@H](O)C[C@@]2(C)[C@H]1CC[C@]2(O)C(=O)CO | inactive | – |
| C[C@@H]1C/C=C/C=C\C=C\C=C\[C@H](O[C@@H]2O[C@H](C)[C@@H](O)[C@H](N)[C@@H]2O)C[C@@H]2O[C@](O)(C[C@@H](O)C[C@H]3O[C@@H]3/C=C/C(=O)O1)C[C@H](O)[C@H]2C(=O)O | inactive | – |
| COc1ccc(C[C@H](N)C(=O)N[C@H]2[C@@H](O)[C@H](n3cnc4c(N(C)C)ncnc43)O[C@@H]2CO)cc1 | inactive | – |
| O=C(/C=C/c1ccc(O)cc1)OC[C@H]1O[C@@H](OC(=O)/C=C/c2ccccc2)[C@H](O)[C@@H](O)[C@@H]1O | inactive | – |
| CC1(C)C(=O)N2c3ccccc3[C@]3(CC(n4cnc5ccccc5c4=O)C(=O)O3)[C@H]2N1O (some centres undefined) | inactive | – |
| CC(C)=CCC/C(C)=C/CC/C(C)=C/CC[C@]1(C)CCc2cc(O)cc(C)c2O1 | inactive | – |
| CCOC(=O)c1ccnc(CNCC(=O)N(CC)CCN(C)C)c1 | inactive | – |
| O=C(COc1ccc(Cl)cc1)NC1CCC(NC(=O)COc2ccc(Cl)cc2)CC1 (centres undefined) | inactive | – |
| COC(=O)C1(Cc2ccc(O)cc2)OC(=O)C(OC)=C1c1ccc(O)cc1 (centres undefined) | inactive | – |
| CCc1cc2c(=O)c(-c3nc4ccccc4s3)coc2c(CN2CCCCC2)c1O | inactive | – |
| CC(=O)OC1C=C(C(=O)O)C2(CO)CCC(C)C(C)(CCc3ccoc3)C2C1 (centres undefined) | inactive | – |
| CC(C)[C@@H](C)/C=C/[C@@H](C)[C@H]1CC[C@H]2C3=CC=C4C[C@@H](O)CC[C@]4(C)[C@H]3CC[C@]12C | inactive | – |
